# Reference: PubChem BioAssay (NCATS)
# Results filed as inconclusive are left out. Where a call stands in place of a potency, no number is given. A number with no mark means an inactive call. The source made the active and inactive calls. Calls follow the shape of the dose curve; as a rule, active = well fitted curve in the direction sought with a large enough effect; inconclusive = small, poorly fitted or top-dose-only effect, or another doubt; inactive = no such curve, though single readings can be large; an effect the other way counts as inactive or inconclusive.
# Columns and labels:
# [1] = target: Rap guanine nucleotide exchange factor 3 (Homo sapiens) (UniProt O95398); assay: Confirmatory qHTS for agonist of cAMP-regulated guanine nucleotide exchange factor 3 (EPAC1) (AID 1645881); details: EPAC1 Rap1B BODIPY-GDP exchange fluorescence; series mostly up to 154 µM;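 also: EPAC1 catalysed release of BODIPY-GDP from Rap1B seen as fluorescence loss; nearly all actives have a fitted effect of over 75% in size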
# Chain of Rap guanine nucleotide exchange factor 3 (Homo sapiens) (O95398 whole entry, looked up): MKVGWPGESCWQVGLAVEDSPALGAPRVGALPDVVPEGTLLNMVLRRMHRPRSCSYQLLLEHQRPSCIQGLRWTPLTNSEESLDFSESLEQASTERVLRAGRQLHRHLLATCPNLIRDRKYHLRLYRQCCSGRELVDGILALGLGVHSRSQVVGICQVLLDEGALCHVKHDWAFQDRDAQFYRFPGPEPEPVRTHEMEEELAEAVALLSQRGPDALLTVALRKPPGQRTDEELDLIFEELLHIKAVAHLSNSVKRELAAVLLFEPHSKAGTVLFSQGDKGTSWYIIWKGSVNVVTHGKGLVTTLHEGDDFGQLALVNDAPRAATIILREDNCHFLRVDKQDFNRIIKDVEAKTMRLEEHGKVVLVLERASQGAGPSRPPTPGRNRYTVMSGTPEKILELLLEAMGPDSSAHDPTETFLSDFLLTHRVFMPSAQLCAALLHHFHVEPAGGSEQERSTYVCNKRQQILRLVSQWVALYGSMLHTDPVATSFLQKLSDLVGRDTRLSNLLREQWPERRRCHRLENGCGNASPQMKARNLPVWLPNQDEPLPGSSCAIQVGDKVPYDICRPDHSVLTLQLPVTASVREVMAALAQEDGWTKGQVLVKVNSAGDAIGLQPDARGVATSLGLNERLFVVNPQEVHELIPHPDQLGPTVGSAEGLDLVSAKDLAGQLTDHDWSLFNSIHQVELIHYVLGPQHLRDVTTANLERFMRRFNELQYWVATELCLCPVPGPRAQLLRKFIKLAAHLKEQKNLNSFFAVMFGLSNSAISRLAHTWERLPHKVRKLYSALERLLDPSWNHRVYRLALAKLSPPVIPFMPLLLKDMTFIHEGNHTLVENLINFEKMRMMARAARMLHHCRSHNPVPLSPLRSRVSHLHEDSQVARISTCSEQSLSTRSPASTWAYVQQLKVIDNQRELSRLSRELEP
# [2] = target: Rap guanine nucleotide exchange factor 4 (Homo sapiens) (UniProt Q8WZA2); assay: Confirmatory qHTS for agonist of cAMP-regulated guanine nucleotide exchange factor 4 (EPAC2) (AID 1645884); details: EPAC2 GEF activity, Rap1B-BODIPY-GDP fluorescence; series mostly up to 154 µM;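 also: nucleotide exchange releases bodipy-GDP from Rap1 and this lowers its fluorescence; nearly all actives have a fitted effect of over 65% in size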
# Chain of Rap guanine nucleotide exchange factor 4 (Homo sapiens) (Q8WZA2 whole entry, looked up): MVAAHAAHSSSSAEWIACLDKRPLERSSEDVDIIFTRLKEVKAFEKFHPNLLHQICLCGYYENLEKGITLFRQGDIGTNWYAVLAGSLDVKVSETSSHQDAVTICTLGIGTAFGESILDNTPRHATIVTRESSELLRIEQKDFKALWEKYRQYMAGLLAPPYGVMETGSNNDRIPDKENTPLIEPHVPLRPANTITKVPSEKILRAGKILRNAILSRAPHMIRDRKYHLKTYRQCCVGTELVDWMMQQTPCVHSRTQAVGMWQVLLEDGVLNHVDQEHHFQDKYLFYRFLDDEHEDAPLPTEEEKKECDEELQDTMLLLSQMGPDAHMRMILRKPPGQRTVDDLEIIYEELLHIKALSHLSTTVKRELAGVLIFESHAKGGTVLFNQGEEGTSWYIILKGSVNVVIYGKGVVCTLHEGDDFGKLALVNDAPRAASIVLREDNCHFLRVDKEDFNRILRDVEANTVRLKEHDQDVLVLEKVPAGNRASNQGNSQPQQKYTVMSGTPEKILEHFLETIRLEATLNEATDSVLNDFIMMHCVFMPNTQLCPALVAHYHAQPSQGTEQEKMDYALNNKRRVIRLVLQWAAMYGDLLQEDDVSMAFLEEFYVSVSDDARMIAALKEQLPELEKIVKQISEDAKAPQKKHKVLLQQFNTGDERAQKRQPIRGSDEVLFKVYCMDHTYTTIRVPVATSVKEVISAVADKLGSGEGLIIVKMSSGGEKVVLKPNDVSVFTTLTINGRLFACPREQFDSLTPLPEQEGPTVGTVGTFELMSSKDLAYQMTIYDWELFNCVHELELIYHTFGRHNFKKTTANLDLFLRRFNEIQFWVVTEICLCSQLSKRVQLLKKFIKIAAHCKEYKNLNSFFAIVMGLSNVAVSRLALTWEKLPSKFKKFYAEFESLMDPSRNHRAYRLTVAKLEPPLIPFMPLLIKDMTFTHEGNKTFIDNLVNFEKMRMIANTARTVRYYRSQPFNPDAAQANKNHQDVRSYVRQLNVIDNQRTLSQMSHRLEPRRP
# [3] = target: Rap guanine nucleotide exchange factor 4 (Homo sapiens) (UniProt Q8WZA2); assay: Confirmatory qHTS for antagonist of cAMP-regulated guanine nucleotide exchange factor 4 (EPAC2) (AID 1645885); details: EPAC2 Rap1B-BODIPY-GDP exchange fluorescence, biochemical; series mostly up to 12.7 µM; also: nearly all actives have a fitted effect of over 25% in size; also: potency is read from the fitted curve at half-maximal effect
# [4] = target: Rap guanine nucleotide exchange factor 3 (Homo sapiens) (UniProt O95398); assay: Counterscreen qHTS for antagonist of cAMP-regulated guanine nucleotide exchange factor 3 (EPAC1) (AID 1645888); details: Rap1B-BODIPY-GDP nucleotide exchange, fluorescence; series mostly up to 154 µM;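 also: fluorescence loss as bound BODIPY-GDP is released from Rap1B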
# In short: (§1)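 Rap1B-BODIPY-GDP 250 nM + GDP 50 uM; cpds 7-pt, final 9.74 nM–152 uM (activator mode) or from 7.32 nM upwards (inhibitor mode); RT; FI 480/540 nm at 5 and 30 min, then ± cAMP, reread.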
# [5] = target: Rap guanine nucleotide exchange factor 3 (Homo sapiens) (UniProt O95398); assay: Counterscreen qHTS for agonist of cAMP-regulated guanine nucleotide exchange factor 3 (EPAC1) (AID 1645889); details: EPAC1 Rap1B-BODIPY-GDP exchange, fluorescence; series mostly up to 154 µM; also: nearly all actives have a fitted effect of over 40% in size
# In short: as §1
Compound,Potency [1],activation [2],Potency [3],"activity change, negative = inhibition [4]",activation [5],Potency [2],Potency [4],Potency [5]
CC(C)(C)C(=O)N1CCC2CC1c1cc(-c3ccc4c(c3)OCO4)ccc12 (stereo not given),inactive,"4.8% [at 17.1 µM, percent relative to cAMP agonist control]",inactive,-12.7% [at 30.8 µM],13.1% [at 30.8 µM],,,
Cc1ccc(NC(=O)CCC(=O)c2cccs2)nc1,inactive,"3.39% [at 17.1 µM, percent relative to cAMP agonist control]",inactive,-8.32% [at 30.8 µM],21.4% [at 30.8 µM],,,
COC(=O)c1ccc2nc(-c3ccco3)c(Cc3ccccc3)n2c1,inactive,"7.95% [at 17.1 µM, percent relative to cAMP agonist control]",inactive,-11.9% [at 30.8 µM],10% [at 30.8 µM],,,
O=C(NCc1cccc(Cl)c1)c1ccc(S(=O)(=O)Nc2cccc(C(F)(F)F)c2)cc1,inactive,,inactive,,,inactive,inactive,inactive
CCCc1nc(SC2CCCC2)c2c(=O)n(C)c(=O)n(C)c2n1,inactive,,inactive,,,inactive,inactive,inactive
CCOc1cc(/C=C/C(=O)OCC(=O)NCc2ccco2)cc(Cl)c1OC,inactive,,inactive,,,inactive,inactive,inactive
Nc1ccc(SC(F)(F)F)cc1C(=O)c1ccccc1,inactive,"-2.87% [at 17.1 µM, percent relative to cAMP agonist control]",inactive,-9.64% [at 30.8 µM],5.87% [at 30.8 µM],,,
Cc1ccc2nc(-c3ccc(NC(=O)CSc4nccc(=O)[nH]4)cc3)sc2c1,inactive,,inactive,,,inactive,inactive,inactive
COc1ccc(OC)c(CCNC(=O)c2ccc(CS(=O)(=O)c3ccc(Br)cc3)o2)c1,inactive,,inactive,,,inactive,inactive,inactive
O=[N+]([O-])c1ccc(-n2nnnc2-c2ccccc2)c([N+](=O)[O-])c1,inactive,,inactive,,,inactive,inactive,inactive
COc1cc(O)c(C=NN2C(=O)CSC2=S)c(OC)c1,inactive,,inactive,,,inactive,inactive,inactive
CC(=O)N1CCN(Cc2cc(=O)oc3ccc4ccccc4c23)CC1,inactive,"4.37% [at 17.1 µM, percent relative to cAMP agonist control]",inactive,9.94% [at 30.8 µM],27.9% [at 30.8 µM],,,
Cc1ccc(-c2nnc(Nc3ccc(OCC(N)=O)cc3)c3ccccc23)cc1S(N)(=O)=O,inactive,,inactive,,,inactive,inactive,inactive
Cc1ccc(F)c(S(=O)(=O)NC(=O)C2(C)CCN2C(=O)C2(c3ccc(Cl)cc3)CCC2)c1 (stereo not given),inactive,,inactive,,,inactive,inactive,inactive
COc1cc(OC)cc(-c2cc3ccc(OC)cc3cn2)c1,inactive,,30.1 µM (active),,,inactive,inactive,inactive
Clc1ccc(CON/C=N/c2ncnc3sccc23)cc1,inactive,"8% [at 17.1 µM, percent relative to cAMP agonist control]",inactive,-10% [at 30.8 µM],11.3% [at 30.8 µM],,,
CCN1CCc2c(sc(-n3cccc3)c2C(C)NC(=O)Nc2ccc(C(=O)OC)cc2)C1 (stereo not given),inactive,,inactive,,,inactive,inactive,inactive
CCc1nnc(NS(=O)(=O)c2ccc(NCc3cc(Cl)cc(Cl)c3O)cc2)s1,inactive,,5.36 µM (active),,,inactive,inactive,inactive
C=CCc1ccccc1OCCSc1nc(-c2ccccc2F)nc2cc(=O)[nH]n12,inactive,,inactive,,,inactive,inactive,inactive
CCCCC(CC)C(=O)Oc1ccc(O)c(C(C)(C)C)c1 (stereo not given),inactive,"-3.79% [at 17.1 µM, percent relative to cAMP agonist control]",inactive,0.29% [at 30.8 µM],-16.7% [at 30.8 µM],,,
CCc1nnc(NS(=O)(=O)c2ccc(N/C=C\C(=O)c3ccc4ccccc4c3)cc2)s1,inactive,"1.49% [at 17.1 µM, percent relative to cAMP agonist control]",inactive,-10.2% [at 30.8 µM],3.82% [at 30.8 µM],,,
COc1ccc(/C=C2/SC(=O)N(CCC(=O)Nc3ccc(S(=O)(=O)Nc4nccs4)cc3)C2=O)cc1,inactive,,inactive,,,inactive,inactive,inactive
CC(=O)c1sc2nc(CSc3nnnn3-c3ccccc3)[nH]c(=O)c2c1C,inactive,"0.183% [at 17.1 µM, percent relative to cAMP agonist control]",inactive,-6.43% [at 30.8 µM],8.36% [at 30.8 µM],,,
O=c1c2ccccc2c(C=Nc2ccc(O)cc2)c(O)n1Cc1ccccc1,inactive,"1.98% [at 17.1 µM, percent relative to cAMP agonist control]",inactive,-7.68% [at 30.8 µM],1.81% [at 30.8 µM],,,
COc1ccc2[nH]cc(S(=O)(=O)c3ccc(C)cc3)c2c1,inactive,,21.3 µM (active),,,inactive,inactive,inactive
